High-throughput results as filed in PubChem BioAssay.
GCN5L2 inh: inhibitors of human GCN5L2 histone acetyltransferase; Q92830; GCN5L2 HAT assay, ThioGlo1 CoA-SH fluorescence; Potency, µM (highest dose often 58.9 µM), usual class: inhibitors; hit rate 0.21% among 390,000; AID 504327
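Enzyme at 20nM final was mixed with library compounds for 15 min at room temperature. Peptide H3(1-25) at 75uM, acetyl-CoA at 70uM and ThioGlo1 at 50uM were then added. Plates were read immediately and after 20 min (Ex340nm/Em540nm).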
VDR inh: inhibitors of human vitamin D receptor; VDR-SRC2-3 peptide fluorescence polarization, 2 h; AID 504847; P11473; Potency, µM, hits mostly inhibitors; hit rate 0.93% among 400,000
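The screen uses fluorescence polarization to detect compounds that interfere with recruitment of the SRC2-3 coactivator peptide to VDR; plates are read after 2 h at room temperature.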
12-LOX inh: ALOX12 (human) lipoxygenase inhibition | AID 1671190 | purified 12hLO, xylenol orange hydroperoxide absorbance | P18054 | Potency, µM (titrated, usually from 108 µM), actives largely listed as inhibitors | hit rate 1.1% among 580,000
Target sequence (P18054 whole entry, looked up): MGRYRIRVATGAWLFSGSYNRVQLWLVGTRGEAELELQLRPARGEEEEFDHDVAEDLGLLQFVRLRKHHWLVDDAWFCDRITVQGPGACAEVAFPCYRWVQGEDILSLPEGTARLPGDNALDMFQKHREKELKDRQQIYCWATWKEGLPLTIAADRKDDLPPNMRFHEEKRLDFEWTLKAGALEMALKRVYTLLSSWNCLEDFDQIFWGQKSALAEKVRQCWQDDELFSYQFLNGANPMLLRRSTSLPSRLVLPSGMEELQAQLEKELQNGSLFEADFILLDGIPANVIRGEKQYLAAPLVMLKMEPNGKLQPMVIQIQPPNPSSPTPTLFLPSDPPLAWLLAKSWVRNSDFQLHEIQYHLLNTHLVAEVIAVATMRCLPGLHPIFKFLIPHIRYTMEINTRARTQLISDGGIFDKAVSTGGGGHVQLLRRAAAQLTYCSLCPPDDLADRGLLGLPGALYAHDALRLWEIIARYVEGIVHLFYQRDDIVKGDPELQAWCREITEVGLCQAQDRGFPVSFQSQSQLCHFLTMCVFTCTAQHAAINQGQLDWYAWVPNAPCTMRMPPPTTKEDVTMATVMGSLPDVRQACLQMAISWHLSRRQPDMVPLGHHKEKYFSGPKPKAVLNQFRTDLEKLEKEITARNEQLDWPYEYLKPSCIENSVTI
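Hydroperoxide product was detected by ferrous iron/xylenol orange as the 573 to 405 nm absorbance ratio. Arachidonic acid at 40 uM (final) was turned over for 30 min at room temperature by 150 nM human 12hLO, pH 7.0 Hepes buffer, after 15 min compound preincubation.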
PLK1 PBD block: blocks phosphopeptide binding to human PLK1 polo-box domain. Potency, µM, hits mostly inhibitors. Plk1 PBD binding of FITC phosphopeptide, fluorescence polarization. P53350. hit rate 2.8% among 360,000. AID 720504; further: series mostly up to about 57 µM; nearly all actives have a fitted effect of over 65% in size
A number is an active result; - = inactive; ? = inconclusive; . = no result shown; ! = not confirmed by another sample; [ ] = dose if it differs, or a comment. In the library only some 3% were active in any assay of this set; here they are far more common. The call rests on the fitted dose curve; in most records, active means well fitted curve in the direction sought with a large enough effect; inconclusive means small, poorly fitted or top-dose-only effect, or another doubt; inactive means no such curve, though single readings can be large; an effect the other way counts as inactive or inconclusive.

SMILES | GCN5L2 inh | VDR inh | 12-LOX inh | PLK1 PBD block
COc1ccc(CC(=O)Nc2cc(Cl)ccc2C(=O)O)cc1 | - | - | - | -
CCOc1ccc(C=O)c2ccccc12 | . | . | - | .
COC(=O)COc1ccc(NS(=O)(=O)c2cccc([N+](=O)[O-])c2)cc1 | - | - | - | 24µM
Cc1ccc(S(=O)(=O)N2[C@@H](c3ccc(Br)cc3)C(C(=O)O)=CC[C@H]2c2ccc(C(C)C)cc2)cc1 | ? | ? | 35µM | 30µM
O=C(c1cccc(Br)c1)N1CCN(c2cnn(-c3ccccc3)c(=O)c2Cl)CC1 | - | - | - | -
O=C(CCn1nnc2ccccc21)N1CCC(O)(c2cccc(F)c2)CC1 | - | ? | - | 27µM
Cc1ccc(C)c(Cn2c(=O)n(CCCC(=O)NCc3ccco3)c(=O)c3sccc32)c1 | - | - | - | 30µM
C=CCOc1c(Cl)cc(CNCCCN2CCOCC2)cc1OC | - | ? | ? | 21µM
Nc1cccc2c1C(=O)N(C(=O)c1cccc(S(=O)(=O)N3CCCC3)c1)C2=O | - | - | ? | 4.2µM
O=C(COc1ccccc1)N1CCC2(CC1)NC(=O)N(c1cccc(F)c1)N2 | . | . | 2.82µM | .
COc1ccc(OC)c(/C=C2\SC(=S)N(NS(=O)(=O)c3ccc(C)cc3)C2=O)c1 | ? | ? | ? | 27µM
CC(=O)N1CCc2[nH]c3ccccc3c2C1 | - | - | - | -
COc1cccc(N2CCN(CC(=O)N3CCN(S(=O)(=O)c4ccc(Cl)cc4)CC3)CC2)c1 | - | - | - | -
c1coc(-c2ccc3nncn3c2)c1 | . | . | ? | 15µM
CCOc1ccc(-n2nnnc2CNS(=O)(=O)c2ccccc2Cl)cc1 | . | . | - | .
CC(=O)C1=C(O)C=C2Oc3c(C(C)=O)c(O)c(C)c(O)c3C2(C)C1=O (stereo not given) | . | - | ? | .
CCc1noc(-c2cn(C3CCCN(C(=O)c4cc(Cl)ccc4F)C3)nn2)n1 (stereo not given) | . | . | - | .
COc1ccc2c(c1OC)C(=O)OC2Nc1nc(-c2ccc(-c3ccccc3)cc2)cs1 (stereo not given) | - | - | - | 27µM
Cc1ccc(CN2CCC(N3CCCC(C(=O)NCCc4ccccc4)C3)CC2)o1 (stereo not given) | . | . | - | .
c1cncc(-c2cncnc2NCc2cccs2)c1 | - | ? | 7.9µM | .
Cc1cc(OCC(=O)NCCO)ccc1Cl | - | - | - | -
O=C1NC(=O)/C(=C\c2ccc(Sc3ccc(Cl)cc3)o2)N1 | - | - | - | ?
COc1ccc(Nc2nc(N3CCCCC3)c3ccccc3n2)cc1 | - | - | 28µM | -
O=C(Nc1ccc(N2CCCC2)c(Cl)c1)c1ccccc1F | . | . | - | -
CCOc1ccc(C(C)=O)cc1CN(C)CC(=O)Nc1ccc(Cl)cc1 | . | . | - | .
SMILES | GCN5L2 inh | VDR inh | 12-LOX inh | PLK1 PBD block
COc1cccc(CN(C)Cc2c(O)ccc3ccccc23)c1 | - | - | 10µM | 17µM
COC(=O)c1ccccc1CSc1nsc(/C=C/N(C)C)c1C#N | - | ? | . | 9.5µM
CCN(CC)C1=NC(=O)C(CC(=O)Nc2cccc(C(=O)NCCc3ccccc3OC)c2)S1 (stereo not given) | . | . | 1.1µM | .
COCCCN1C(=O)C(O)=C(C(C)=O)C1c1cccc(F)c1 (stereo not given) | - | - | 7.9µM | -
O=[S+]([O-])(c1cccnc1)c1nnn2c1nc(NCc1ccc(F)cc1)c1ccccc12 | . | . | -[6.33 µM] | .
Cc1ccc(-c2nnc(C3CN(C(=O)c4ccccc4C)CC34CCOCC4)o2)cc1 (stereo not given) | . | . | - | .
CC(=O)C1=C(C)N(Cc2ccc(Cl)cc2)C(=S)NC1c1ccccc1 (stereo not given) | . | . | 45µM | .
CC1=NN(c2ccccc2)C(=O)/C1=C/N(C)C | - | - | - | -
COc1ccc(-c2c(C)oc3cc(OCCN4CCN(CCO)CC4)ccc3c2=O)cc1 | . | . | - | .
Cc1ccc(CNCCN(C)C)s1 | . | . | - | .
CC(NC(=O)c1n[nH]c(=O)c2ccccc12)c1nnc2n1CCCCC2 (stereo not given) | . | . | - | .
COc1cccc2nc3cc(C)c(C)cc3nc12 | - | 22.4µM | ? | 16.8µM
C1=C(CCNc2nnnn2-c2ccccc2)CCCC1 | - | ? | - | 21µM
Cc1ccc(-n2c(N)c(C(N)=O)sc2=S)cc1 | ? | 71µM | ? | 6µM
Cc1ccc(S(=O)(=O)NCC2CCC(C(=O)NCc3ccco3)CC2)cc1 (stereo not given) | - | - | - | -
COC(=O)C1=C(C)N(Cc2ccc(C)cc2)C(=O)/C1=C\c1cc(OC)c(OC)c(OC)c1 | - | 50µM | ? | -
O=C1C2C3C=CC(C3=C(c3ccccc3)c3ccccc3)C2C(=O)N1Cc1ccccc1 (stereo not given) | - | - | - | 67µM
CC(=O)Nc1ccc(NC(=O)c2c[nH]c3ccc(F)cc3c2=O)cc1 | . | . | - | .
CCOC(=O)C1CCN(C(=O)CCc2nnc3ccc(N4CCC(C)CC4)nn23)CC1 | - | ? | - | 23.8µM
Cc1cc(=S)[nH]c(=S)[nH]1 | - | - | ? | ?
Cc1[nH]c2ccccc2c1CC#N | - | - | - | -
COc1cc(C(=O)O)ccc1OCc1ccccc1 | . | . | - | .
COc1ccc(-c2nn(-c3ccccc3)cc2/C=N/NC(N)=S)cc1OC | - | - | 32µM | -
CCOC(=O)c1cc(-c2ccccc2)sc1N | - | ? | ? | 12µM
COCCn1cnc2c1c(=O)n(Cc1ccccc1)c(=O)n2CC(C)C | . | . | - | .
SMILES | GCN5L2 inh | VDR inh | 12-LOX inh | PLK1 PBD block
COC(=O)C1=C(C)N(Cc2ccc(Cl)cc2)C(=S)NC1c1ccc(OC)cc1 (stereo not given) | . | . | 40µM | .
COc1cccc(N2CCN(C(=O)c3ccc4c(c3)N(C)C3CCCCCN3C4=O)CC2)c1 (stereo not given) | . | . | - | .
COc1ccc(-c2nc3c(C)cc(Br)cn3c2CC(C)(C)C)cc1OC | . | . | 32µM | -
CCOC(=O)c1c(NC(=O)COC(=O)CNC(=O)c2ccco2)sc(C)c1C | - | ? | - | 3.4µM
CCOc1cc(C#N)ccc1OCc1ccccc1 | . | . | - | .
CCCc1nc2c(s1)CCc1onc(-c3ccc(Cl)cc3)c1-2 | - | - | - | -
CCOc1ccc2c(c1)c(N=NC(=N)N)c(O)n2C | - | - | - | -
CC1CCC[C@]2(CCc3cc4c5c(c(=O)oc4cc3O2)CCCC5)C1 (stereo not given in full) | . | . | - | .
COc1cccc(C(=O)OCc2nc3ccccc3o2)c1O | . | . | - | .
Cc1ccc(Nc2c(-c3ccc(C)o3)nc3cnccn23)cc1 | - | 71µM | ? | 14µM
O=S1(=O)C[C@H](N2CCN(Cc3ccc4c(c3)OCO4)CC2)[C@@H](S(=O)(=O)c2ccccc2)C1 | . | . | - | .
COc1ccc(/C=C/C(=O)c2ccc(C)s2)cc1 | - | 31.6µM | - | .
Cc1nc(C)c(C(=O)N(c2ccccc2F)C(C(=O)NCC2CCCO2)c2ccccc2)s1 (stereo not given) | - | ? | - | 27µM
COc1cc(/C=C(\C#N)c2nc3ccccc3s2)cc([N+](=O)[O-])c1O | ? | - | ? | 21µM
COc1ccc(N2CC(C(=O)N3CCC(C(=O)NCCCc4ccccc4)C3)NC2=O)cc1 (stereo not given) | . | . | - | .
